Consider 13 compounds from PubChem BioAssay (NCI).

Compounds without any hit were thinned out: in the full panel of roughly 83,000, 20% have a hit.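 Each cell line was grown in a 96-well plate and treated with one concentration of compound for 48 hours. Values below 10 were considered active.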 Values without a mark were called inactive. Activity calls are given as the source filed them.

Test systems include SR leukemia; RPMI-8226 leukemia; OVCAR-8 ovarian; OVCAR-5 ovarian; OVCAR-4 ovarian; SK-OV-3 ovarian; IGROV1 ovarian; OVCAR-3 ovarian; HS 578T breast; NCI/ADR-RES ovarian.
Common to all, as to experiment: NCI-60 one-dose screen, 48 h (100 = growth as untreated, 0 = no growth, -100 = all killed)
What all share (settings): 10 µM

As to `Cc1ccc(C)c2c1sc1nc3n[nH]c(N)c3c(=N)n12`, the growth is 97.6% in the assay on SR leukemia; 93.2% with RPMI-8226 leukemia; 97.9% in the assay with OVCAR-8 ovarian; 106% with OVCAR-5 ovarian; 101% in the assay on OVCAR-4 ovarian; 127% in the assay with SK-OV-3 ovarian. The growth was 127% in the assay with IGROV1 ovarian, 114% in the assay with OVCAR-3 ovarian, 107% in the assay on HS 578T breast and 110% with NCI/ADR-RES ovarian.

`COc1cccc(C(=O)NNc2nc(N3CCOCC3)nc(N3CCN(C(c4ccccc4)c4ccccc4)CC3)n2)c1`: the growth in the assay with SR leukemia was 65.6%; in the assay on RPMI-8226 leukemia, 71.2%; with OVCAR-8 ovarian it was 82.5%; in the assay on OVCAR-5 ovarian it was 94.1%; in the assay with OVCAR-4 ovarian, 73.4%; in the assay with SK-OV-3 ovarian it was 73.7%. Further, the growth with IGROV1 ovarian is 67.4%; with OVCAR-3 ovarian it was 74.6%; with HS 578T breast it was 80.1%; in the assay with NCI/ADR-RES ovarian, 84.3%.

For the compound `Cc1ccccc1[P+](Cc1ccccc1)(c1ccccc1)c1ccccc1`, the growth in the assay on SR leukemia is 2.45% (active); with RPMI-8226 leukemia, -27% (active); with OVCAR-8 ovarian, 10%; with OVCAR-5 ovarian, 52%; in the assay on OVCAR-4 ovarian it was 8.97% (active); in the assay with SK-OV-3 ovarian it was 43.7%. Further, the growth with IGROV1 ovarian was 14.3%; in the assay with OVCAR-3 ovarian, 26.4%; in the assay with HS 578T breast, 54.4%; in the assay on NCI/ADR-RES ovarian it was 104%.

As to `CC(C)(C)c1ccc(OCCCCCCN2CCNCC2)cc1`, the growth with SR leukemia was -8.37% (active); in the assay on RPMI-8226 leukemia, 0.146% (active); with OVCAR-8 ovarian, 89.7%; in the assay with OVCAR-5 ovarian, 82.2%; in the assay with OVCAR-4 ovarian it was 72%; in the assay on SK-OV-3 ovarian, 86.4%. Moreover, the growth was 80.8% with IGROV1 ovarian, 82.1% in the assay with OVCAR-3 ovarian, 72.4% with HS 578T breast and 79.7% in the assay on NCI/ADR-RES ovarian.

In the case of `FC(F)(F)c1ccc(-c2ncc(-c3ccc(C(F)(F)F)cc3)c(NCc3cc(C(F)(F)F)cc(C(F)(F)F)c3)n2)cc1`, the growth in the assay on SR leukemia is 83.7%; with RPMI-8226 leukemia, 53%; in the assay with OVCAR-8 ovarian, 44.5%; in the assay on OVCAR-5 ovarian, 79.4%; in the assay on OVCAR-4 ovarian, 81.3%; in the assay with SK-OV-3 ovarian, 82.4%. Besides, the growth in the assay with IGROV1 ovarian was 65.6%; in the assay with OVCAR-3 ovarian, 31.9%; in the assay with HS 578T breast it was 71.9%; with NCI/ADR-RES ovarian, 68.5%.

Regarding `COc1ccc(/C=C(\c2cc(OC)c(OC)c(OC)c2)c2nnc(-c3cccs3)o2)cc1`, the growth with SR leukemia was 78.3%; with RPMI-8226 leukemia, 83.9%; with OVCAR-8 ovarian, 47.6%; in the assay on OVCAR-5 ovarian, 99.4%; in the assay on OVCAR-4 ovarian, 26.6%; in the assay on SK-OV-3 ovarian it was 62.7%. The growth in the assay with IGROV1 ovarian is 71.7%; in the assay with OVCAR-3 ovarian, 82.6%; with HS 578T breast, 43.6%; in the assay with NCI/ADR-RES ovarian, 66.4%.

With `COc1cc([C@@H]2c3cc4c(cc3[C@H](SC(=N)N)[C@H]3COC(=O)[C@H]23)OCO4)cc(OC)c1OC`, the growth with SR leukemia was 14.1%; with RPMI-8226 leukemia it was 8.62% (active); in the assay on OVCAR-8 ovarian, 23.5%; in the assay with OVCAR-5 ovarian, 28.2%; with OVCAR-4 ovarian it was 54.7%; in the assay on SK-OV-3 ovarian, -4.1% (active). The growth is -0.422% (active) with IGROV1 ovarian, 1.61% (active) in the assay with OVCAR-3 ovarian, 34.2% with HS 578T breast and -0.709% (active) in the assay on NCI/ADR-RES ovarian.

For the compound `C=C[C@]1(C)C=C2C(=O)[C@@]3(O)OC(=O)[C@@]4(CCCC(C)(C)[C@H]34)[C@@]2(O)CC1`, the growth was -11% (active) in the assay with SR leukemia; -25.4% (active) with RPMI-8226 leukemia; -56.8% (active) in the assay with OVCAR-8 ovarian; -71.7% (active) in the assay with OVCAR-5 ovarian; -74.4% (active) in the assay with OVCAR-4 ovarian; 38.4% in the assay on SK-OV-3 ovarian. For the same compound, the growth is -92.8% (active) in the assay with IGROV1 ovarian, -90.4% (active) in the assay on OVCAR-3 ovarian, 0.722% (active) in the assay with HS 578T breast and -6.84% (active) in the assay on NCI/ADR-RES ovarian.

Consider `C=CCNCCCN1C(=O)c2ccc3c4c(ccc(c24)C1=O)C(=O)N(CCCNCC=C)C3=O`, for which the growth in the assay with SR leukemia is -12.8% (active); with RPMI-8226 leukemia, 11.3%; in the assay with OVCAR-8 ovarian, -14.5% (active); with OVCAR-5 ovarian, -44.6% (active); with OVCAR-4 ovarian, -98.5% (active); in the assay with SK-OV-3 ovarian, -36.9% (active). For the same compound, the growth with IGROV1 ovarian is -70.3% (active); in the assay with OVCAR-3 ovarian, -18.1% (active); in the assay on HS 578T breast, -41.3% (active); with NCI/ADR-RES ovarian it was -7.11% (active).

Consider `Cc1cccc2c1O/C(=C\c1ncc([N+](=O)[O-])n1C)C2=O`, for which the growth in the assay with SR leukemia was 9.3% (active); with RPMI-8226 leukemia, -13% (active); in the assay on OVCAR-8 ovarian it was -21.3% (active); in the assay on OVCAR-5 ovarian, -15.7% (active); with OVCAR-4 ovarian it was -2.81% (active); in the assay on SK-OV-3 ovarian, -17.5% (active). Besides, the growth in the assay on IGROV1 ovarian is -18.1% (active); in the assay on OVCAR-3 ovarian, -12.2% (active); in the assay with HS 578T breast it was -23.9% (active); in the assay with NCI/ADR-RES ovarian, 2.37% (active).

Consider `COc1ccc(Cn2cc3c(c2-c2cc(OC)c(OC)c(OC)c2)CCc2cnoc2-3)cc1N`, for which the growth was 14.8% with SR leukemia; 25.7% in the assay with RPMI-8226 leukemia; 28% in the assay on OVCAR-8 ovarian; 52.4% in the assay with OVCAR-5 ovarian; 37.6% in the assay on OVCAR-4 ovarian; 2.09% (active) in the assay on SK-OV-3 ovarian. The growth with IGROV1 ovarian was 7.25% (active); with OVCAR-3 ovarian it was 1.74% (active); with HS 578T breast, 10.4%; with NCI/ADR-RES ovarian, 6.71% (active).

As to `CCCCc1ccc(NC(=O)N(CCCl)N=O)cc1`, the growth in the assay on SR leukemia is 30.9%; in the assay with RPMI-8226 leukemia, 98.6%; with OVCAR-8 ovarian, 96.7%; in the assay with OVCAR-5 ovarian, 104%; with OVCAR-4 ovarian, 108%; with SK-OV-3 ovarian, 95.3%. Also, the growth is 97.2% in the assay with IGROV1 ovarian, 105% in the assay on OVCAR-3 ovarian, 111% in the assay with HS 578T breast and 115% with NCI/ADR-RES ovarian.

As to `C#CCNCCCN1C(=O)c2ccc3c4c(ccc(c24)C1=O)C(=O)N(CCCNCC#C)C3=O`, the growth in the assay with SR leukemia was -21.1% (active); in the assay on RPMI-8226 leukemia, 12.5%; in the assay with OVCAR-8 ovarian, -31.1% (active); in the assay on OVCAR-5 ovarian it was -73.6% (active); in the assay with OVCAR-4 ovarian it was -97.8% (active); in the assay on SK-OV-3 ovarian, -42.7% (active). Moreover, the growth in the assay with IGROV1 ovarian was -75.1% (active); in the assay with OVCAR-3 ovarian it was -27.6% (active); in the assay on HS 578T breast, -22.9% (active); with NCI/ADR-RES ovarian, -32% (active).
